# Results from PubChem BioAssay AID686978 (National Center for Advancing Translational Sciences (NCATS), 2013).
# Out of some 420,000 compounds screened, about 64,000 (15%) were called active. Another 27% or so got no clear call; they are omitted. Only a sample is shown. Unmarked numbers belong to inactive results. Calls come from the whole dose curve; as a rule, active = well fitted inhibition curve with a large enough effect; inconclusive = small, poorly fitted or top-dose-only effect; inactive = flat fitted curve, though single readings scatter.
# Experiment: qHTS for Inhibitors of human tyrosyl-DNA phosphodiesterase 1 (TDP1): qHTS in cells in absence of CPT; note: nearly all actives have a fitted effect of over 55% in size
# Settings: DT40 Tdp1-/- hTDP1 cells, no CPT, ATP luminescence, 48 h; activity change, negative = growth inhibition: at 46.2 µM (top of the series)
# Outline: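 Growth kinetics read by CellTiter-Glo luminescence after ≥48 hr at 37 °C. Cells: DT40 Tdp1-/- stably carrying human TDP1, 400 per well, compound exposure in the absence of CPT (DMSO vehicle).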
# % is set by controls: 0 for no effect and ±100 for the full control effect; potency is the fitted concentration of half-maximal effect.
Structure (SMILES),"activity change, negative = growth inhibition",Potency
O=C(CCn1ccc2cc(S(=O)(=O)N3CCCC3)ccc21)NCc1cccc(Cl)c1,–,20.6 µM (active)
CCCCC(=O)NCc1ccc(F)cc1,-5.14%,–
CCOc1cc(N2CCOCC2)c(OCC)cc1NC(=O)COc1cccc2cccnc12,–,10.3 µM (active)
CNC(=O)NC(=O)C(OC(=O)c1cccc(S(=O)(=O)N2CCCCC2)c1)c1ccccc1 (configuration not stated),-15%,–
O=C(Nc1cccc2ccccc12)NC1CC1,-14.7%,–
O=C(O)c1ccccc1CSc1nc2ccccc2s1,-19.5%,–
C=CCN(CC=C)C(=O)CN1C(=O)c2ccccc2C1=O,-3.75%,–
CCC1CN(CCNC(=O)c2cccnc2C)Cc2cc(OC)ccc2O1 (configuration not stated),-18.7%,–
COCCn1cnc2c1c(=O)n(Cc1ccc(Br)cc1)c(=O)n2Cc1ccccc1,-5.41%,–
O=C(c1cc(-c2ccc(O)cc2)on1)N1CCCc2ccccc21,-27.9%,–
Cc1cccc(NC(=O)Cn2c(C(F)(F)F)nc3ccccc32)c1C,-20.7%,–
CCCN(CCC)S(=O)(=O)c1cc2c(cc1Br)CCN2C(=O)CC,–,5.8 µM (active)
Cc1nc2cc3c(cc2s1)OCO3,-7.5%,–
COc1ccc(OC)c(-c2csc(NC(=O)C3=NNC(=O)CC3)n2)c1,–,13 µM (active)
Cc1nc(CNS(=O)(=O)c2cc([N+](=O)[O-])ccc2C)cs1,13.9%,–
Cc1ccccc1NC(=O)c1cc2c([nH]c1=O)CC(C)(C)CC2=O,1.54%,–
CCOC(=O)c1c(NC(=O)/C=C/c2ccc(OC)cc2)sc2c1CCC(C)C2 (configuration not stated),-5.43%,–
CCCCN(CCCC)CCCNC(=O)CN1C(=O)COc2ccc(S(=O)(=O)N3CCC(C)CC3)cc21,–,9.2 µM (active)
Cc1occc1-c1nnc(SCC(=O)NC2(C#N)CCCC2)n1C,-12.1%,–
COc1ccc(NC(=O)/C(N=Nc2cccc(S(=O)(=O)Nc3ccc(SC(F)F)cc3)c2)=C(\C)O)cc1,-19.8%,–
COc1ccccc1OCCNC(=O)C(CCSC)NC(=O)COc1ccccc1 (configuration not stated),12.3%,–
COc1cccc(/C=N/NC(=O)CNC(=O)c2ccc(S(=O)(=O)N3CCOCC3)cc2)c1OC,-23.8%,–

Structure (SMILES),"activity change, negative = growth inhibition",Potency
Cc1noc(C)c1-c1ccc(C(=O)NCc2ccncc2)c2occc12,–,8.2 µM (active)
COc1ccc(-c2cc(C(=O)NCc3ccco3)no2)cc1OC,-3.72%,–
Cc1ccccc1N1CC(C(=O)Nc2nnc(SCCC3OCCO3)s2)CC1=O (configuration not stated),-21.1%,–
CN(c1ccccc1)S(=O)(=O)c1ccc(Cl)c(C(=O)OCC(N)=O)c1,-29.5%,–
COc1ccc(NC(=O)c2c(SC)nsc2SC)cc1,-15.8%,–
CC1(C)O[C@H]2CC(=O)OCC23[C@H]2CC[C@@]4(C)[C@H](c5ccoc5)OC(=O)[C@H]5O[C@]54[C@]2(C)C(=O)C[C@@H]13 (some centres not stated),-0.653%,–
COc1cc2c(cc1OC)C(COc1ccc(F)cc1)N(C(=O)c1ccccc1F)CC2 (configuration not stated),–,16.4 µM (active)
CC1(C)CC(=O)C(C=NCCN2CCN(C(=S)Nc3cccc(Cl)c3)CC2)=C(O)C1,-14.6%,–
Oc1ccc(-c2nncn2-c2ccccc2)cc1,-19%,–
O=C(c1cccnc1NCc1ccccc1)N1CCOCC1,-11.3%,–
O=[N+]([O-])c1c(NCCO)cc(Sc2nc3ccccc3s2)c2nonc12,–,1.03 µM (active)
CSc1c(SCc2ccccc2)cnn(Cc2ccccc2)c1=O,-12.4%,–
COc1ccccc1NC(=O)c1sc2nc(C)c(C(=O)Nc3ccc(Cl)cc3)c(-c3ccc(Br)cc3)c2c1N,–,16.4 µM (active)
CCn1cc(/C=C(\NC(=O)c2ccc(C)cc2)C(=O)NCCN2CCOCC2)c2ccccc21,-5.26%,–
CCCOCC(O)CC(CC)C(=O)NNC(=S)Nc1ccccc1 (configuration not stated),-4.64%,–
O=C(Nc1ccc(NC(=O)c2ccc3c(c2)OCO3)cc1)c1cccc(Cl)c1,4.72%,–
CC(=NNC(=O)c1ccncc1)c1ccc(Cl)c(Cl)c1,-27.8%,–
CC1CCC(NC(=O)CN(C)S(=O)(=O)c2ccc3c(c2)c(=O)n(C)c(=O)n3C)CC1 (configuration not stated),1.05%,–
O=C(CSc1ccc(C(F)(F)F)cc1[N+](=O)[O-])NCCOc1ccccc1,-16.7%,–
CN(Cc1ccco1)c1cc(-c2ccccc2C(F)(F)F)ncn1,-21.6%,–
O=C1c2ccccc2C(=O)c2c1cccc2N1CCN(Cc2ccccc2)CC1,–,18.4 µM (active)
Cc1ccc(NC(=O)c2cc3cc(C)ccc3n2C)cc1,-21.4%,–

Structure (SMILES),"activity change, negative = growth inhibition",Potency
O=C(Nc1cccc2cccnc12)c1cccc(N2C(=O)CCC2=O)c1,-26.4%,–
Cc1nnc(SCCCn2c(N3CCCCC3)nc3c2c(=O)[nH]c(=O)n3C)s1,-19.1%,–
O=C(CSc1nc2ccccc2c(=O)n1-c1ccc(F)cc1)NC1CC1,16.1%,–
COc1cc(NC(=O)CSc2nc3nc(C)c(Cc4ccc(C)cc4)c(C)n3n2)cc(OC)c1OC,–,10.3 µM (active)
CC(C)(C)Cc1c(C2CCCCC2)nc2ccc(Br)cn12,-19.5%,–
CC(=O)Nc1ccc(NC(=O)CSc2nnc(COc3ccccc3C)n2CC2CCCO2)cc1 (configuration not stated),-6.91%,–
CCOC(=O)c1c(C)[nH]c(CCC(=O)NCCCN2CCN(c3cccc(Cl)c3)CC2)c1C,–,16.4 µM (active)
CC(C)C(=O)Nc1nnc(Sc2ccc(N(C)C)cc2)s1,-19%,–
CCN(CC(=O)Nc1cccc(S(=O)(=O)N2CCCCC2)c1)Cc1ccccc1,–,23.1 µM (active)
COc1ncc2nc(-c3ccc(Cl)cc3)c(=O)n(C)c2n1,1.53%,–
C[C@@H]1CN(Cc2ccc3c(c2)CN(Cc2ccc(Oc4ncccn4)cc2)CCO3)C[C@H](C)O1,-22.2%,–
Cc1ccc(-c2cc(C(=O)NC3CCN(Cc4ccccc4)CC3)c3ccccc3n2)cc1,–,16.4 µM (active)
CCc1cccc(C)c1NS(=O)(=O)c1ccc(-c2cc(C)no2)s1,–,0.517 µM (active)
CCOc1ccc(C(=O)NC(C(=O)NCc2ccccn2)C(C)C)cc1 (configuration not stated),-22.4%,–
Cc1ccc(CNC(=O)C2CCCN2C(=O)NCc2ccccc2)cc1 (configuration not stated),-7.07%,–
CC(C)CCN1CCN(Cc2cn[nH]c2C2CCCCC2)CC1CCO (configuration not stated),-14.3%,–
CN1CCN(CCCCOc2cccc3ccccc23)CC1,–,16.4 µM (active)
Cc1c(CNCCc2ccccc2)c(C(=O)O)c(C)n1-c1ccccc1,-6.22%,–
Cc1cc(C)n(Cc2cnc(N3CCOCC3)s2)n1,32.3%,–
COc1ccc(OC)c(NC(=O)C2CCN(S(=O)(=O)c3ccc(C)cc3)CC2)c1,-19.3%,–
O=S(=O)(N1CCCCC1)N1CCNCC1,6.69%,–
COc1cc(=O)n2c(c1C(=O)NCc1ccco1)CCN(Cc1ccccc1)CC2,-17.1%,–

Structure (SMILES),"activity change, negative = growth inhibition",Potency
O=C(COc1cccc(F)c1)Oc1ccc(C(=O)c2ccccc2)cc1,-2.56%,–
CC1(C)CC(=O)C=C(NCc2ccncc2)C1,2.46%,–
CC1=CCC2C(=O)N(c3cccc(C(=O)NC(C)c4ccccc4)c3)C(=O)C2C1 (configuration not stated),7.3%,–
Cc1[nH]c2ccc(C(=O)N3CCN(C)CC3)cc2c1C,-6.28%,–
CCN(CC)Cc1csc2ccc(Br)cc12,-6.04%,–
CCc1cccc(C)c1N(C(=O)Cn1c(CO)nc2ccccc21)C(C)COC (configuration not stated),-20.8%,–
Cc1ccc(NC(=O)c2ccco2)cc1,-4.11%,–
COC(=O)c1sc(NC(=O)COC(=O)C2CCC2)c(C(=O)OC)c1C,-5.44%,–
O=c1c2ccccc2nc2n1C(CSCc1cccc(C(F)(F)F)c1)CS2 (configuration not stated),–,3.66 µM (active)
COCc1cc(=O)[nH]c2cc(NC(=O)C(F)(F)F)c(C)cc12,-2.68%,–
CCOC(=O)c1cccc(NC(=O)CCc2c(C)nc3ncnn3c2C)c1,2.02%,–
c1ccc2[nH]c(NCCN3CCOCC3)nc2c1,14.2%,–
CC(=O)N1CCN(CC(=O)Nc2ccc(C)c(F)c2)CC1,26%,–
C/C(=N\NC(=O)COc1ccc(C)cc1[N+](=O)[O-])c1ccc2c(c1)OCCO2,-13.3%,–
Cn1cccc1C(=O)N1CCC[C@@]2(CCN(Cc3nccs3)C2)C1,-6.43%,–
COc1ccccc1C(=O)Nc1ccc(Nc2ccccc2)cc1,-12.1%,–
Cc1cccc(NC(=O)c2ccc(S(=O)(=O)N(C)c3ccccc3)cc2)n1,–,20.6 µM (active)
COc1cccc(OCC(=O)NNC(=O)c2cnccn2)c1,-29.3%,–
OCCC1CN(Cc2ccc3nsnc3c2)CCN1C1CCCC1 (configuration not stated),14.4%,–
Cc1ccc(NC(=O)c2cc3ccccc3o2)cc1,-19.7%,–
Cc1ccnc(SCCn2c(Br)nc3c2c(=O)[nH]c(=O)n3C)n1,-6.34%,–
CC(C)C(=O)Nc1oc(-c2ccccc2)cc1C#N,-16.5%,–

Structure (SMILES),"activity change, negative = growth inhibition",Potency
O=C(NCc1ccco1)c1ccc([N+](=O)[O-])cc1Cl,-0.784%,–
Cc1cc(OCC(=O)NC2CCN(C)CC2)ccc1[N+](=O)[O-],-1.1%,–
NNC(=O)c1ccc(Cl)cc1Cl,20.2%,–
O=C(C1Cc2ccccc2CN1C(=O)c1ccco1)N1CCN(c2ccccc2)CC1 (configuration not stated),-5.87%,–
CN(C)S(=O)(=O)c1cccc(C(=O)OCC(=O)N2CCCC2=O)c1,26.4%,–
NS(=O)(=O)c1ccc(CCNC(=O)CN2C(=O)c3ccccc3S2(=O)=O)cc1,4.21%,–
CCCC(=O)OCC(=O)Nc1cc(Cl)ccc1[N+](=O)[O-],-14%,–
COc1ccc(NC(=S)N2CCCC(CO)C2)c(OC)c1 (configuration not stated),1.5%,–
C#CCOCCOCCOCCNc1nc(N2CCN(C(=O)[C@H](C(C)C)n3cc(CCO)nn3)CC2)nc(N2CCN(C(=O)[C@H](C(C)C)n3cc(CCO)nn3)CC2)n1,6.58%,–
CCN(CC)c1ccc(C2C(C(N)=O)=C(C)Nc3nc(SCc4ccccc4)nn32)cc1 (configuration not stated),3.75%,–
CC(=O)c1ccc(NC(=O)c2cc(-c3cccs3)on2)cc1,-22.4%,–
O=C(COc1ccc(S(=O)(=O)NCCc2ccccc2)cc1)N1CCCC1,-19.6%,–
Cc1nc2ccn(Cc3cccs3)c(=O)c2cc1C(=O)NCc1ccc(Cl)cc1,–,16.4 µM (active)
CC(=O)NCC(=O)NC1CCCc2c1cnn2-c1ccccc1F (configuration not stated),-0.918%,–
COc1cccc(/C=C/C(=O)Nc2ccc3c(c2)OCCO3)c1,-13.1%,–
COc1ccc(NS(=O)(=O)c2cc(NC(=O)c3ccc(S(=O)(=O)N(C)C)cc3)ccc2N2CCOCC2)cc1,-17.8%,–
O=c1cc(CCl)nc2scc(-c3ccccc3)n12,–,16.4 µM (active)
CC1CCN(CC(=O)Nc2nccs2)CC1,-8.17%,–
CSc1ccc(CCNC(=O)c2cnn(-c3ccccc3)c2-n2cccc2)cc1,–,14.6 µM (active)
